Inconclusive results are not listed. Entries that show only a call come without a potency. Values without a mark were called inactive. The source made the active and inactive calls. Calls come from the whole dose curve; as a rule, active = well fitted cell-killing curve with a large enough effect in the repeat runs; inconclusive = weak or mixed curves, or effect the other way; inactive = flat fitted curve, though single readings scatter.
Columns and labels:
[1] = cAMP Responsive Elements (CRE) small molecule antagonists, cell-based qHTS assay: qHTS cell viability counter screen (AID 2060913); note: nearly all actives have a fitted effect of over 40% in size
Method in brief: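 Cytotoxicity counter screen multiplexed with the CRE-bla antagonist read: HEK293T cells in DMEM with dialyzed FBS and 25 mM HEPES were treated 3 hrs under 0.25 uM final NKH477, then viability measured by CellTiter-Glo luminescence.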

[2] = cAMP Responsive Elements (CRE) small molecule agonists, cell-based qHTS assay: qHTS cell viability counter screen (AID 2060914);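 note: viability read after 3 h of compound exposure; nearly all actives have a fitted effect of over 50% in size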
Method in brief: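 Cells are seeded and incubated 18 h, treated with compounds in DMSO for 3 h, read for the bla reporter, then given CellTiter-Glo; luminescence is measured after 30 min at room temperature.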
Potency is the fitted concentration of half-maximal effect.

SMILES | Potency [1] | Potency [2] | viability change, negative = cytotoxic [1] | activity change, negative = cytotoxicity [2]
Clc1ccc(C(Cl)(Cl)Cl)cn1 | inactive | inactive | – | –
O=C(O)CCCCCCNC1c2ccccc2CCc2ccccc21 | inactive | inactive | – | –
CC(=O)C(Cl)C(=O)N(C)C (stereo not given) | inactive | inactive | – | –
CCNc1nc(Cl)nc(NCC)n1 | inactive | inactive | – | –
C=CCc1ccc(OC(=O)Cc2ccccc2)c(OC)c1 | inactive | inactive | – | –
CNC(C)Cc1ccc2c(c1)OCO2 (stereo not given) | inactive | inactive | – | –
CNC | inactive | inactive | – | –
Nc1c(Br)cc(Br)c2c1C(=O)c1ccccc1C2=O | – | – | 10% [at 18.9 µM] | -19.1% [at 18.9 µM]
Clc1ccc(C2(Cn3cncn3)OCCO2)c(Cl)c1 | inactive | inactive | – | –
O=[N+]([O-])c1cc(C(F)(F)F)c(Cl)c([N+](=O)[O-])c1Nc1ncc(C(F)(F)F)cc1Cl | 30.6 µM (active) | 77 µM (active) | – | –
CC(=O)NC1CCSC1=O (stereo not given) | inactive | inactive | – | –
O=[N+]([O-])O | inactive | inactive | – | –
OCCOCCO | inactive | inactive | – | –
C=CC(=O)[O][Sn]([CH2]CCC)([CH2]CCC)[CH2]CCC | 8.63 µM (active) | 6.86 µM (active) | – | –
C[C@H]1CNCCc2ccc(Cl)cc21 | inactive | inactive | – | –
CCC/C=N/O | inactive | inactive | – | –
C=C(C)C(=O)OCC(CC)CCCC (stereo not given) | inactive | inactive | – | –
COc1cc(-c2ccc(N)c(OC)c2)ccc1N | inactive | inactive | – | –
Cc1cccc([N+](=O)[O-])c1 | inactive | inactive | – | –
COC12CC[C@@]3(C[C@@H]1C(C)(O)C(C)(C)C)[C@H]1Cc4ccc(O)c5c4[C@@]3(CCN1CC1CC1)[C@H]2O5 (stereo not given in full) | 60.7 µM (active) | inactive | – | –

SMILES | Potency [1] | Potency [2] | viability change, negative = cytotoxic [1] | activity change, negative = cytotoxicity [2]
BrCC(Br)C1CCC(Br)C(Br)C1 (stereo not given) | inactive | inactive | – | –
NNCCO | inactive | inactive | – | –
CCN(Cc1ccc(Cl)nc1)/C(=C/[N+](=O)[O-])NC | inactive | inactive | – | –
O=C(O)C(Br)(Br)Br | inactive | inactive | – | –
ClCCN1CCOCC1 | inactive | inactive | – | –
CCN(CC)CCN1C(=O)CN=C(c2ccccc2F)c2cc(Cl)ccc21 | inactive | inactive | – | –
CC1(C)[C@H](C(=O)O[C@H](C#N)c2cccc(Oc3ccccc3)c2)[C@@H]1C=C(Br)Br | inactive | inactive | – | –
O=C1C(Cl)=C(Cl)C(=O)c2ccccc21 | inactive | inactive | – | –
CNC(=O)Oc1c(C(C)(C)C)cc(C)cc1C(C)(C)C | inactive | inactive | – | –
FC(F)(F)c1cccc(C2=CCN(CCc3ccc4ccccc4c3)CC2)c1 | inactive | inactive | – | –
ClC1=C(Cl)[C@]2(Cl)[C@H]3[C@H]([C@@H]4C=C[C@H]3C4)[C@@]1(Cl)C2(Cl)Cl | inactive | inactive | – | –
CS(=O)(=O)c1ccc(C(=O)C2C(=O)CCCC2=O)c(Cl)c1COCC(F)(F)F | inactive | inactive | – | –
C#CC1(O)CCCCC1 | inactive | inactive | – | –
C[C@]12CC[C@H]3[C@@H](CCC4=CC(=O)CC[C@@]43C)[C@@H]1CC[C@@H]2O | inactive | inactive | – | –
CCC(C)c1ccc(O)cc1 (stereo not given) | inactive | inactive | – | –
COC(=O)C(Br)CBr (stereo not given) | inactive | inactive | – | –
CCCSP(=O)(OCC)Oc1ccc(Br)cc1Cl (stereo not given) | inactive | inactive | – | –
CCOP(=S)(OCC)Oc1cc(C)nc(N(CC)CC)n1 | inactive | inactive | – | –
C=CC(C)(CCC=C(C)C)OC(=O)c1ccccc1N (stereo not given) | inactive | inactive | – | –
O=[N+]([O-])C(Br)Br | inactive | inactive | – | –

SMILES | Potency [1] | Potency [2] | viability change, negative = cytotoxic [1] | activity change, negative = cytotoxicity [2]
NCCc1cc(O)c(O)cc1O | inactive | inactive | – | –
CCCCCCCCCC(CC)c1ccc(S(=O)(=O)O)cc1 (stereo not given) | inactive | inactive | – | –
CCCN(CC1CC1)c1c([N+](=O)[O-])cc(C(F)(F)F)cc1[N+](=O)[O-] | inactive | inactive | – | –
COc1ccc(C(O)(c2cncnc2)C2CC2)cc1 (stereo not given) | inactive | inactive | – | –
CN(C)c1ccccc1 | inactive | inactive | – | –
CCOC(=O)COc1ccc(Cl)cc1Cl | inactive | inactive | – | –
O=C(O)CBr | inactive | inactive | – | –
CC[n+]1ccccc1 | inactive | inactive | – | –
CCCC[n+]1ccccc1C | inactive | inactive | – | –
COP(=S)(OC)Oc1c(Cl)cc(C)cc1Cl | inactive | inactive | – | –
N#Cc1c[nH]cc1-c1cccc2c1OC(F)(F)O2 | inactive | inactive | – | –
O=NN1CCCCCC1 | inactive | inactive | – | –
CC(C#N)CCC#N (stereo not given) | inactive | inactive | – | –
CC(C)Oc1cc(-n2nc(C(C)(C)C)oc2=O)c(Cl)cc1Cl | inactive | inactive | – | –
Nc1ccc(Cl)cc1 | inactive | inactive | – | –
O=C(N[C@H]1N=C(c2ccccc2F)c2cccc3c2N(CC3)C1=O)c1cc2ccccc2[nH]1 | inactive | inactive | – | –
CN1C(=O)NC(=O)C(C)(C2=CCCCC2)C1=O (stereo not given) | inactive | inactive | – | –
Nc1cc(Cl)cc(C(=O)O)c1Cl | inactive | inactive | – | –
O=c1[nH]oc2c1CCNC2 | inactive | inactive | – | –
COc1cccc(C(=O)CCN[C@@H](C)[C@H](O)c2ccccc2)c1 | inactive | inactive | – | –

Reference: PubChem BioAssay (Tox21)
